Measurements as given in PubChem BioAssay (NCI).
The panel holds about 83,000 compounds, 20% with a hit somewhere; the sample as a whole holds those more often.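 96-well plates, one dose, 48 hours. Percent growth reported; active if below 10.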 Unmarked numbers belong to inactive results. Active and inactive are the calls of the source.

What follows are compounds tested on CCRF-CEM leukemia (assay: NCI-60 one-dose screen, 48 h (100 = growth as untreated, 0 = no growth, -100 = all killed)). Conditions: 10 µM unless noted.
With O=C(Nc1ccc(Cl)cc1)Nc1ccc(Cl)c(Cl)c1 the growth was 6.06% (active). CC(C)Cc1ccc(C(C)C(=O)NCc2ccc(Cn3c(=O)sn(-c4ccc(Cl)cc4)c3=O)cc2)cc1 (configuration not stated) showed a growth of 96.2%. For COc1ccc(/C=N/NC(=O)c2cccc3cc[nH]c23)cc1O, the growth was 0.582% (active). For COc1cc(NCC(O)CN(CC(C)C)C2CCCC2)c2ncccc2c1 (configuration not stated), the growth was 114%. For COc1cccc(CCC(=O)c2cc3c(N)c(C(=O)Nc4ccccc4)sc3nc2C)c1, the growth was 29.7%. CN1CCN(CCCNc2nccc(-c3c(-c4ccc(F)c(O)c4)nc4sccn34)n2)S1(=O)=O gave a growth of 76%. With COc1ccccc1Nc1cc(O)c2c(=O)cc(-c3ccccc3)oc2c1 the growth was 7.29% (active). Compound C[C@@H]1CN(Cc2ccc(/C=C/c3n[nH]c4ccc5nc(-c6cn[nH]c6C(F)(F)F)c6c(c5c34)CCCC6)cc2)C[C@H](C)O1 has a growth of 15.4%. Compound COc1ccc(-c2ncc(-c3ccccc3)[nH]2)cc1OC has a growth of 18%. Compound CCOC(=O)c1ccc(Nc2ccnc(SCC(=O)c3ccc(C#N)cc3)n2)cc1 has a growth of 17.5%. CCCCCCCCCCCCCCCCCCOc1ccccc1N was tested, and the growth was 11%. In the case of COc1ccc(C2CC(c3cccc(Nc4ccncc4)c3)=NN2c2ccc(Cl)cc2)cc1 (configuration not stated), the growth was 4.44% (active). Compound O=C(Nc1ccccc1)Oc1ccccc1-c1ccccc1 has a growth of 95.8%. Clc1ccc(C2CC(c3cccc(Nc4ccncc4)c3)=NN2c2ccc(Cl)cc2)cc1 (configuration not stated) was tested, and the growth was 2.88% (active). With Clc1ccc(N2N=C(c3cccc(Nc4ccncc4)c3)CC2c2ccc(Br)cc2)cc1 (configuration not stated) the growth was 3.27% (active). With Fc1ccc(C2CC(c3cccc(Nc4ccncc4)c3)=NN2c2ccccc2)cc1 (configuration not stated) the growth was 32.4%. With COc1ccc2c(c1)OC1=C(C(=O)OC1)C2c1cc(OC)c(OC)c(OC)c1 (configuration not stated) the growth was 13.8%. In the case of COc1ccncc1C#Cc1cncc(C(=O)Nc2ccc(CN3CCN(C)CC3)c(C(F)(F)F)c2)c1, the growth was 12.3%. With Clc1cc(Cl)cc(N2N=C(c3cccc(Nc4ccncc4)c3)CC2c2ccc(Br)cc2)c1 (configuration not stated) the growth was -12.9% (active). Work on CN1CCN(C(=O)[C@]2(C)CC[C@]3(C)CC[C@]4(C)C(=CC(=O)[C@@H]5[C@@]6(C)CCC(=O)NC(C)(C)[C@@H]6CC[C@]54C)[C@@H]3C2)CC1 yielded a growth of 93.2%. COc1ccc(-c2nc(SCC(C)C)nc(N/N=C(/C)c3ccc(OC)c(OC)c3)c2C#N)cc1 gave a growth of 70.3%. Work on CC(=O)NCCCS(=O)(=O)O yielded a growth of 106%. In the case of O=C1Nc2c(ccc(Cl)c2Cl)/C1=C/c1ccccn1, the growth was 23.2%. For CN1CCN(c2ccc(NC3=C(Cl)C(=O)c4ncccc4C3=O)cc2C#N)CC1, the growth was -19.9% (active). Work on COc1ccc(NS(=O)(=O)c2ccc(C)cc2)c([N+](=O)[O-])c1 yielded a growth of 97%. With Cc1ccc(C2CC(c3cccc(Nc4ccncc4)c3)=NN2c2ccccc2)cc1 (configuration not stated) the growth was -24.5% (active). In the case of COc1cc(-c2nc3occn3c2-c2ccnc(NCCNS(=O)(=O)c3ccc(Cl)cc3)n2)ccc1F, the growth was 60.9%. C[C@]12CCc3nc(Nc4cccc(O)c4)sc3C1=CC[C@@H]1[C@@H]2CC[C@]2(C)/C(=N\NC(N)=S)CC[C@@H]12 was tested, and the growth was 1.64% (active). With CCN(CC)CCCC(C)Nc1cc(-c2cccc(OC(F)(F)F)c2)nc2ccc(N3CCCC3)cc12 (configuration not stated) the growth was -22.4% (active). For Nc1nnc2cc(Cl)ccc2n1, the growth was 87.7%. With OC1(c2ccc(Cl)c(C(F)(F)F)c2)CCN(CCCC(c2ccc(F)cc2)c2ccc(F)cc2)CC1 the growth was -39% (active). For Clc1ccc(N2N=C(c3cccc(Nc4ccncc4)c3)CC2c2ccccc2)cc1 (configuration not stated), the growth was 96.3%. In the case of CC1=NNC(=O)C1CCC(=O)N/N=C(\C)c1ccc2ccccc2c1 (configuration not stated), the growth was 105%. With COc1c(Cl)cc(Cl)c2ccc(C=C3C(=O)N(C)C(=O)N(C)C3=O)nc12 the growth was 99.8%. With Cn1c(COC(=O)NCCN2CCOCC2)nc2c(N3CCOCC3)nc(-c3ccccc3)nc21 the growth was -10.9% (active). COc1ccc(C(O)c2cc3c(N)c(C(=O)Nc4ccc(Br)cc4)sc3nc2C)cc1 (configuration not stated) was tested, and the growth was 6.36% (active). In the case of O=c1[nH]c2c(s1)CCCC2CN1CCCCC1 (configuration not stated), the growth was 109%.
